# The full data set covers some 8,800 targets. This sample favours those with a hit. About 0.5% of all pairs of compound and target were hits. A number with no mark means an inactive call.
# How the values were obtained:
# Assay in all cases: log2 fold change, soluble protein after heating vs DMSO (PISA); higher = thermal stabilisation; K562 lysate, 10 uM; active = over 0.2 and 3.5 SD of the protein, either way, in both replicates (recomputed)
# ibrutinib = compound: C=CC(=O)N1CCC[C@@H](n2nc(-c3ccc(Oc4ccccc4)cc3)c3c(N)ncnc32)C1 [ibrutinib]
# Method in brief: (§1)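 K562 pellets were dounce-homogenised in PBS pH 7.4 containing 1 mM MgCl2, and the crude extract, at 1 mg/mL protein, was exposed to 10 μM compound for 30 min. Aliquots were heated for 3 min across 48°C-58°C, pooled, brought to 0.5% NP-40 at 4°C and spun at 21,000xg for 90 min, with the supernatant taken as soluble protein. TMTpro 16plex LC-MS/MS with equalised channel sums quantified that protein. Values are log-two fold changes in thermal stability relative to solvent controls, taken from duplicates.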
# [1] = compound: CC(=O)c1cnc2ccc(-c3cc(Cl)c(O)c(Cl)c3)nc2c1N[C@H]1CC[C@H](CN(C)C)CC1
# Method in brief: as §1
# ralimetinib = compound: CC(C)(C)Cn1c(N)nc2ccc(-c3[nH]c(C(C)(C)C)nc3-c3ccc(F)cc3)nc21 [ralimetinib]
# Method in brief: as §1
# [2] = compound: CC(C)(O)CC(=O)NCCn1ccc2ncnc(Nc3ccc(Oc4cccc(C(F)(F)F)c4)c(Cl)c3)c21
# Method in brief: as §1
# [3] = compound: CC1=C(C(CC(=O)N1)C2=CC=C(C=C2)C(F)(F)F)C(=O)NC3=C(C=C4C(=C3)C=NN4)F
# Method in brief: as §1
# [4] = compound: CC1=C(C=C(C=C1)NC(=O)C2=CC(=CC=C2)C(C)(C)C#N)NC3=CC4=C(C=C3)N=CN(C4=O)C
# Method in brief: as §1
# [5] = compound: CC1=C(C=C(C=C1)NC(=O)C2=CC(=CC=C2)N(C)C)NC(=O)C3=CC=C(C=C3)O
# Method in brief: as §1
# [6] = compound: CC1=CC=C(C=C1)SC2=C3C=C(SC3=CN=C2)C(=O)N
# Method in brief: as §1
# vemurafenib = compound: CCCS(=O)(=O)Nc1ccc(F)c(C(=O)c2c[nH]c3ncc(-c4ccc(Cl)cc4)cc23)c1F [vemurafenib]
# Method in brief: as §1
# [7] = compound: CCCS(=O)(=O)Nc1ccc(F)c(C(=O)c2c[nH]c3ncc(Cl)cc23)c1F
# Method in brief: as §1
# barasertib = compound: CCN(CCCOc1ccc2c(Nc3cc(CC(=O)Nc4cccc(F)c4)[nH]n3)ncnc2c1)CCOP(=O)(O)O [barasertib]
# Method in brief: as §1
# [8] = compound: CC[C@@H]1C(=O)N(C)c2cnc(Nc3ccc(C(=O)NC4CCN(C)CC4)cc3OC)nc2N1C1CCCC1
# Method in brief: as §1
# volasertib = compound: CC[C@@H]1C(=O)N(C)c2cnc(Nc3ccc(C(=O)N[C@H]4CC[C@H](N5CCN(CC6CC6)CC5)CC4)cc3OC)nc2N1C(C)C [volasertib]
# Method in brief: as §1
# [9] = compound: CCn1c(C(=O)N(C2CC2)C2CC2)cc2c3c(ncn3C)c(Nc3cc(C)n(C)n3)nc21
# Method in brief: as §1
# [10] = compound: CCn1cc(-c2ccnc3[nH]c(-c4cccc(CN(C)C)c4)cc23)c(-c2ccc(NC(=O)N(C)C)cc2)n1
# Method in brief: as §1
# [11] = compound: CN1CCC(CNc2ccc3ncc(-c4cccc(OC(F)(F)F)c4)n3n2)CC1
# Method in brief: as §1
# sotrastaurin = compound: CN1CCN(c2nc(C3=C(c4c[nH]c5ccccc45)C(=O)NC3=O)c3ccccc3n2)CC1 [sotrastaurin]
# Method in brief: as §1
# [12] = compound: CC1=C(C2=C(C=C1)C(=O)C3=CC=CC=C3N2CCCN)C
# Method in brief: as §1
# saracatinib = compound: CN1CCN(CCOc2cc(OC3CCOCC3)c3c(Nc4c(Cl)ccc5c4OCO5)ncnc3c2)CC1 [saracatinib]
# Method in brief: as §1
# [13] = compound: CC(C)C1=C2N=C(C=C(N2N=C1)NCC3=CC=CC=C3)NCCCCCCN
# Method in brief: as §1
# Chain of UniProt Q9BQI0 (Q9BQI0 whole entry, looked up): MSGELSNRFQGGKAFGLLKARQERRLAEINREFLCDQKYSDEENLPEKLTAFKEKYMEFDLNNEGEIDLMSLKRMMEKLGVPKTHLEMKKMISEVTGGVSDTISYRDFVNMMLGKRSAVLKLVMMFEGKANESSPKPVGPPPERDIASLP
# Chain of UniProt Q6P1M9 (Q6P1M9 whole entry, looked up): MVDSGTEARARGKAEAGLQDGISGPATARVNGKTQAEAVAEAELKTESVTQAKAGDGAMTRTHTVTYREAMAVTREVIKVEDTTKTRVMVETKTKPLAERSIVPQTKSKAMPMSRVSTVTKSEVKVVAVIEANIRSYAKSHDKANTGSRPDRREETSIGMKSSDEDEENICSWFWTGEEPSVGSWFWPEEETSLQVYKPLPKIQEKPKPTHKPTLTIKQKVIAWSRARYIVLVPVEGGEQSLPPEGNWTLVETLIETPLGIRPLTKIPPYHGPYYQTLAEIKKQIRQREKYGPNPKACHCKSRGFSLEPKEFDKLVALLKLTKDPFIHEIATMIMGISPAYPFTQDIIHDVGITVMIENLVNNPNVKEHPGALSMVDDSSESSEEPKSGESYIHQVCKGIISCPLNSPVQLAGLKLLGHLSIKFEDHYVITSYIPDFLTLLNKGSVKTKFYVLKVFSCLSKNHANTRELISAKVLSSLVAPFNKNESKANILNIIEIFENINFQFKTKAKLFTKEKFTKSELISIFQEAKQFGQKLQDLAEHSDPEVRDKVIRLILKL
# Chain of UniProt P53396 (P53396 whole entry, looked up): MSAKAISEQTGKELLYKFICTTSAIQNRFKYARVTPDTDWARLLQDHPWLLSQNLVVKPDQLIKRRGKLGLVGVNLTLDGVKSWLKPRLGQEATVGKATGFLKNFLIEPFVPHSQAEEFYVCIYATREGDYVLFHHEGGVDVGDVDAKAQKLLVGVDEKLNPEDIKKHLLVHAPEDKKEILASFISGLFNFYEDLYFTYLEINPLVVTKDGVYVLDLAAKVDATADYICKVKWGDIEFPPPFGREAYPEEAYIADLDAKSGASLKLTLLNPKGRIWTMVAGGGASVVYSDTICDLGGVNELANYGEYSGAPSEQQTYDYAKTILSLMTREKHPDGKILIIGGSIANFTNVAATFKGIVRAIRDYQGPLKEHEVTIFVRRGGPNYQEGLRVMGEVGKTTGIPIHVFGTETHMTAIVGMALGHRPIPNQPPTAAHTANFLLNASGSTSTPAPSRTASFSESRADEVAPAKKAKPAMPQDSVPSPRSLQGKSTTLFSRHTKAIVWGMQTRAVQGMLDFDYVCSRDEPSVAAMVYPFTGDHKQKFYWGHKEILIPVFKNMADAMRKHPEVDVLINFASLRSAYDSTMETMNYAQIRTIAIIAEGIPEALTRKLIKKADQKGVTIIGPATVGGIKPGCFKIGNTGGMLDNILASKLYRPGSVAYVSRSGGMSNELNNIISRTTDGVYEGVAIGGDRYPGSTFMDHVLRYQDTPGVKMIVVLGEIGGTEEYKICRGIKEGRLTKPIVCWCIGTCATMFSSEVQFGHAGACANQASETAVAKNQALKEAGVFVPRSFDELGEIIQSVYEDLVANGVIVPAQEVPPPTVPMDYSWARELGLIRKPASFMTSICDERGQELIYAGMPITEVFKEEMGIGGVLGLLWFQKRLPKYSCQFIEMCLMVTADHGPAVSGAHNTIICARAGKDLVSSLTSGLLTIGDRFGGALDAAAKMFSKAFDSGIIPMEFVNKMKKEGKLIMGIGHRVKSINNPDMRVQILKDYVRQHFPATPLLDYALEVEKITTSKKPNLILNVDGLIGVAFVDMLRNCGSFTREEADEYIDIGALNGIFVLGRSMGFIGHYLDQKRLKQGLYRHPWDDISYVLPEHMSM
# Chain of UniProt Q6AI12 (Q6AI12 whole entry, looked up): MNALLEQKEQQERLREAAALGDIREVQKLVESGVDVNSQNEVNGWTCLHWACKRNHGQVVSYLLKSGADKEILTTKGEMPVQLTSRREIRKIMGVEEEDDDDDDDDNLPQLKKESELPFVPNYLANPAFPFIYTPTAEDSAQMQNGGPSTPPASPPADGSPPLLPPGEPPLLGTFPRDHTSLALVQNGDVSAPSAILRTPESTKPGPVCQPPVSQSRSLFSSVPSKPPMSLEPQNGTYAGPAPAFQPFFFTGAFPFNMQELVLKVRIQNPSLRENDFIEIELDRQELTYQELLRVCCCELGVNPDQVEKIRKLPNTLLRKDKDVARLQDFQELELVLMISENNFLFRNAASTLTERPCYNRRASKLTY
# Chain of UniProt Q8N302 (Q8N302 whole entry, looked up): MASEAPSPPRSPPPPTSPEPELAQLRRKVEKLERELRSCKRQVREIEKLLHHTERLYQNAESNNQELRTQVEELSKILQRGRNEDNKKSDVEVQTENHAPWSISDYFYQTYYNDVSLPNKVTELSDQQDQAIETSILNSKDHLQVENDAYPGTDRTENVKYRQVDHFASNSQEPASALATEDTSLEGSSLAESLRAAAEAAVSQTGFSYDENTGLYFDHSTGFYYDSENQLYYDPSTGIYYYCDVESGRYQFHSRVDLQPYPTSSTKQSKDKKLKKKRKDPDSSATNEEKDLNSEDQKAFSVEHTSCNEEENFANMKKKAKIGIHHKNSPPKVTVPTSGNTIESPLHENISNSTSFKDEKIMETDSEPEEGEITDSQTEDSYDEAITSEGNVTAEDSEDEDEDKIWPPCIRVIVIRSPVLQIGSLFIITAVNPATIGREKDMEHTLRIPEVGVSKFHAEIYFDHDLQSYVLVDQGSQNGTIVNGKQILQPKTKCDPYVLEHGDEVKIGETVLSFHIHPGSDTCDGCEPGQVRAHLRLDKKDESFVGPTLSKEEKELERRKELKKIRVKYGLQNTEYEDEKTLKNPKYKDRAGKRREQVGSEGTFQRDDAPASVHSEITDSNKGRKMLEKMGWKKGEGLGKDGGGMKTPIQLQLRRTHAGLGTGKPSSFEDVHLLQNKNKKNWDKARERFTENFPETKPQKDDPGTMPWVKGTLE
# Chain of UniProt P27216 (P27216 whole entry, looked up): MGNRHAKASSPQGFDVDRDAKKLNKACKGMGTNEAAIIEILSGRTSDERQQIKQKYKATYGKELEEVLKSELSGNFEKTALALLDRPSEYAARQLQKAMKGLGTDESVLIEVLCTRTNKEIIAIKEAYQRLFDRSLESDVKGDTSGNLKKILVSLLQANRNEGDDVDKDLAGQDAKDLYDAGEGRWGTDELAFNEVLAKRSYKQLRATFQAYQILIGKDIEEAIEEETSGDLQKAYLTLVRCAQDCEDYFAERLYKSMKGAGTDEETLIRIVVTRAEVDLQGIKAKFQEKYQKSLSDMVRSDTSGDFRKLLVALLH
Target,log2 fold change (ibrutinib),log2 fold change [1],log2 fold change (ralimetinib),log2 fold change [2],log2 fold change [3],log2 fold change [4],log2 fold change [5],log2 fold change [6],log2 fold change (vemurafenib),log2 fold change [7],log2 fold change (barasertib),log2 fold change [8],log2 fold change (volasertib),log2 fold change [9],log2 fold change [10],log2 fold change [11],log2 fold change (sotrastaurin),log2 fold change [12],log2 fold change (saracatinib),log2 fold change [13]
ACLY isoform 2 (UniProt P53396),-0.015,0.028,-0.022,0.07,0.008,0.018,-0.008,-0.01,0.035,0,-0.088,0.045,-0.033,-0.187,-0.485 (active),0.43,0.02,–,–,–
ARHGEF2 (UniProt V9GYF0),–,0.02,-0.041,-0.126,-0.055,–,0.008,-0.07,-0.013,0.05,–,0.022,-0.022,0.11,–,–,–,-0.011,-0.114,–
"ACAT1, A0A5F9ZHJ0",–,–,0.034,-0.129,-0.106,–,0.013,–,–,–,–,–,–,-0.131,-0.006,0.081,–,–,–,–
AGGF1 (UniProt Q8N302),0.034,0.077,-0.014,-0.023,-0.011,0.034,-0.04,-0.341,0.112,-0.043,0.115,0.084,-0.06,0.001,-0.43 (active),0.175,0.025,–,–,-0.017
AIF1L (UniProt Q9BQI0),0.169,0.032,0.029,-0.003,-0.012,-0.014,-0.005,-0.013,–,0.049,0.009,-0.101,-0.086,0.091,0.153,-0.117,0.115,0.159,0.13,-0.105
ARMCX5 (UniProt Q6P1M9),0.04,-0.018,0.012,0.013,-0.047,–,-0.049,-0.093,0,0.032,0.007,-0.034,-0.012,-0.027,-0.099,-0.03,–,0.053,0.043,-0.004
ANXA2 (UniProt H0YL33),0.235,-0.167,-0.076,0.129,0.033,-0.211,0.005,-0.144,–,0.012,0.37,–,0.136,0.012,0.643 (active),-0.416,0.214,0.025,0.088,-0.353
ANKRD40 (UniProt Q6AI12),0.008,–,0.062,0.05,0.027,0.075,0.087,–,0.501,–,-0.091,-0.118,–,-0.066,0.094,-0.075,0.012,-0.231,-0.101,0.051
ANXA13 isoform 2 (UniProt P27216),0.051,0.092,0.022,0.169,-0.034,0.053,-0.001,0.06,-0.129,-0.071,0.091,–,-0.035,0.131,-0.179,0.106,-0.001,0.062,0.004,-0.057
